Data from PubChem BioAssay AID720566 (Broad Institute, 2013).
Measured potencies and affinities stand elsewhere. Unmarked numbers belong to inactive results.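 How the source made its calls: active means in all runs, an absorbance decrease of 25% or more of the average positive control decrease; inconclusive means runs conflict, with both active and inactive results; inactive means all runs inactive, opposite-direction effects included.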

target: Protein disulfide-isomerase A6 (Homo sapiens) (UniProt Q15084); test: reduced insulin turbidity driven by ERp5 (PDIA6) – biochemical, absorbance 650 nm, cherry-picked samples, dose response (AID 720566); details: Recombinant ERp5 insulin aggregation; series mostly up to 35 µM; activity change, negative = inhibition: at the top concentration;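 further: negative values mean less insulin aggregation so ERp5 inhibition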
Sequence (Q15084 whole entry, looked up): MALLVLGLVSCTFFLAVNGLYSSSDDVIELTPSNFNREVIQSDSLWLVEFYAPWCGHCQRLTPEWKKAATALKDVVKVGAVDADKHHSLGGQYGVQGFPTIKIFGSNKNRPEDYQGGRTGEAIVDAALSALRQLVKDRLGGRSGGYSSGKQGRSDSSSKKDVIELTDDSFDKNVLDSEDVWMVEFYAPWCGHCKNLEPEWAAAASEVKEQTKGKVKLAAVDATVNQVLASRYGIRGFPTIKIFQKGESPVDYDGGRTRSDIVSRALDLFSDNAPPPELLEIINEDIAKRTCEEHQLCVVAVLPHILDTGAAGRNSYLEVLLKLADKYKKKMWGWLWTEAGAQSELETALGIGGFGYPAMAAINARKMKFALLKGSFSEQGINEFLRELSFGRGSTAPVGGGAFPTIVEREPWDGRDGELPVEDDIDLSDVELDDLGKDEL

| Compound | activity change, negative = inhibition [%] |
| --- | --- |
| CCn1nc(/C=C/c2ccccc2)nc2c(=O)n(C)c(=O)nc1-2 | -22 |
| C[C@H](CO)N1C[C@H](C)[C@@H](CN(C)C(=O)Oc2ccc3ccccc3c2)OCc2cn(nn2)CCCC1=O | -4.28 |
| COc1ccc(C#Cc2ccc([C@H]3[C@H](CO)N4CCCCN(C(=O)Cc5cccnc5)C[C@@H]34)cc2)cc1 | -9.93 |
| Cc1cc(OCC(=O)NCc2ccc(S(N)(=O)=O)cc2)c2c3c(c(=O)oc2c1)CCC3 | 9.4 |
